# Measured values from PubChem BioAssay AID2315 (National Center for Advancing Translational Sciences (NCATS), 2010).
# Hit rate of the full screen: of about 290,000 compounds, about 27,000 (9.3%) were called active. Cut-off read from the data, not from the text of the source: active = inhibition mostly above about 28% (no sharp cut-off); inactive = mostly below about 43%. Many of the other results were omitted from the sample, so actives are more common in it than they were.
# Experiment: A qHTS for Small Molecule Inhibitors of Shiga Toxin; note: 0% is about no effect
# Details: Vero cells, Shiga toxin protein synthesis inhibition reporter; at 38.7 µM, hits give high values
row,Structure (SMILES),inhibition
1,COc1ccc(N2CCN(C(=O)CSc3ncnc4c3cnn4-c3ccc(OC)cc3)CC2)cc1,-9.91% (inactive)
2,Cn1c(=NC(=O)c2cnccn2)sc2ccccc21,48.7% (active)
3,CCCCc1nc(SCC(=O)Nc2nnc(C(C)C)s2)n[nH]1,24% (inactive)
4,Cc1ccc(/C=N/NC(=O)CN2CCN(Cc3ccccc3)CC2)s1,14.8% (inactive)
5,CCc1cccc(NC(=O)CCCN2C(=O)C(c3ccccc3)Oc3cccnc32)c1 (centres undefined),-2.72% (inactive)
6,Cc1cccc(C2c3[nH]c4ccccc4c3CCN2C(=O)c2cc(-c3cccn3C)n[nH]2)n1 (centres undefined),-3.12% (inactive)
7,Cc1ccc(NC(=O)COc2ccc(/C=N\NC(=O)c3cccnc3)cc2)cc1C,11.2% (inactive)
8,O=C(CSCC(=O)Nc1cccc([N+](=O)[O-])c1)Nc1ccccc1,7.24% (inactive)
9,Cc1nc2ccc(NC(=S)N3CCC(C)CC3)cc2nc1C,33.9% (active)
10,COc1ccccc1NC(=O)Nc1nnc(Cc2ccc(F)cc2)s1,22.5% (inactive)
11,Cc1ccc(CC2CC(=O)N(c3ccc4c(c3)OCCO4)C2=O)cc1 (centres undefined),51.2% (inactive)
12,Cn1c(CCN2CCCC2)nc2cc(NS(=O)(=O)c3ccccc3)ccc21,0.447% (inactive)
13,CC(=O)Nc1ccc(NC(=O)CC2CCCC2)cc1,48.2% (active)
14,COc1cc(CN2CCC(C(N)=O)CC2)ccc1OCc1ccccc1,50.5% (active)
15,CC(CC(=O)N1CCN(c2ccccc2)CC1)S(=O)(=O)c1ccc2c(c1)NC(=O)CS2 (centres undefined),1.51% (inactive)
16,O=S(=O)(c1cccc(Cn2nnc(-c3ccc(F)cc3)n2)c1)N1CCOCC1,-6.53% (inactive)
17,Cn1cnc2c1c(=O)n(Cc1ccccc1C#N)c(=O)n2C,-8.82% (inactive)
18,CC1=C(C(=O)Nc2ccccc2)SCCO1,52.1% (active)
19,CCn1c(SCC(=O)NC2CCCC2)nnc1-c1ccoc1C,-5.62% (inactive)
20,CC(C)C(=O)Nc1c(O)c2ccccc2[nH]c1=O,23.1% (inactive)
21,CC(=O)Nc1ccc(C(=O)/C=C/c2ccc[nH]2)cc1,77.1% (active)
22,COc1ccc(NS(=O)(=O)c2ccc(NC(C)=O)cc2)cc1OC,-6.59% (inactive)
23,CC(C)N(C(=O)Cn1cc(S(=O)(=O)CC(=O)N2CCOCC2)c2ccccc21)C(C)C,-3.05% (inactive)
24,CCCCNC(=S)NNC(=O)c1cc(C)on1,6.4% (inactive)
25,O=C(NNC(=S)Nc1ccc(Br)cc1Cl)c1ccco1,59.2% (active)

row,Structure (SMILES),inhibition
1,O=c1[nH]c(=O)n(Cc2ccco2)c2c1C(C(F)(F)F)(C(F)(F)F)N=C(c1ccco1)N2,58.8% (active)
2,CCOC(=O)c1cc(Sc2ccccc2N)cc(C(=O)OCC)n1,-2.59% (inactive)
3,Cc1ccc(NC(=S)NCCc2ccc(Cl)cc2)c(C)c1,13.6% (inactive)
4,CN1CCN(C(=O)c2ccccc2NC(=O)COc2ccccc2Cl)CC1,30.2% (active)
5,CC(=O)c1ccc(N2CCN(C(=O)c3ccc4nc[nH]c4c3)CC2)cc1,29.9% (active)
6,CC1(C)CC(=O)C/C(=N\NC(=O)c2cccs2)C1,18.8% (inactive)
7,O=S(=O)(c1ccc(Br)cc1)N1CCC(c2nc3ccccc3[nH]2)CC1,20.1% (inactive)
8,CC(=O)NCCc1nc2cc(NC(=O)c3ccccc3)ccc2n1C,38.3% (inactive)
9,O=C(CSc1nc2ccccc2o1)N1c2ccccc2Sc2ccc(Cl)cc21,-8.96% (inactive)
10,Cc1ccc(N2CCN(c3ccc(C)cc3)C2c2ccccn2)cc1,57.4% (active)
11,C=CCc1cc(C)ccc1OCCCn1ccnc1,-4.77% (inactive)
12,O=C(NCc1cccc(C(F)(F)F)c1)c1cccc(S(=O)(=O)N2CCN(Cc3ccccc3)CC2)c1,-21.6% (inactive)
13,O=C(NCCN1CCN(C(=O)c2cccc([N+](=O)[O-])c2)CC1)C(=O)NCc1ccc(Cl)cc1,-5.68% (inactive)
14,CSCC[C@H](NC(=O)OC(C)(C)C)C(=O)N/N=C/c1cc2ccc(C)cc2nc1Cl,-11.9% (inactive)
15,CCN(CC)S(=O)(=O)c1ccc(N2CCN(C)CC2)c(NC(=O)Nc2ccccc2F)c1,19.8% (inactive)
16,COc1ccc(S(=O)(=O)N(CC(=O)N/N=C/c2ccc(C(=O)O)cc2)Cc2ccccc2)cc1OC,1.95% (inactive)
17,Cc1ccc(N2NC(=O)/C(=C/C=C/c3ccco3)C2=O)cc1C,20.9% (inactive)
18,O=C(NCc1ccco1)/C(=C/c1cccc([N+](=O)[O-])c1)NC(=O)c1ccco1,-2.89% (inactive)
19,Cc1ccc(F)c(NC(=O)CCOc2ccccc2C)c1,2.89% (inactive)
20,Cc1cc(=O)n2[nH]c(-c3cccc(Cl)c3)cc2n1,39.8% (inactive)
21,O=C(N/N=C/c1ccccc1O)C1CCCC1,21.6% (inactive)
22,CC(C)(C)NC(=O)NC(=O)COC(=O)CCC1CCCCC1,-9.95% (inactive)
23,COc1ccc(C2C3=C(CCCC3=O)N(CC(=O)O)C3=C2C(=O)CCC3)cc1,14.1% (inactive)
24,COc1ccc(C2=Nc3cc(C)ccc3OC2)cc1,94% (active)
